# Bioassay records from PubChem BioAssay.
# This excerpt belongs to a sample that is enriched for hits.
# IL1B secr inh: qHTS for Inhibitors of Inflammasome Signaling: IL-1-beta AlphaLISA Primary Screen | THP-1 LPS/ATP IL-1B secretion, AlphaLISA, 16 h; active compounds read low | activity change, % at 57.5 µM | 360,000 compounds, 4.7% hits | AID 743279, 2014; in the data active means activity change below about -50%; inconclusive means mostly about -30% to -49%
#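 Secreted IL-1B measured by AlphaLISA bead assay after 16 h compound exposure of THP-1 cells; compounds (final up to 57.5 uM) added 1 h before LPS (250 ng/mL) and ATP (1.25 mM) stimulation; lower signal means less secretion.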
# TDP1 cell CPT: qHTS for Inhibitors of human tyrosyl-DNA phosphodiesterase 1 (TDP1): qHTS in cells in presence of CPT; 420,000 compounds, 12% hits; Potency, µM (series often up to 46.2 µM), without a hit: at the highest dose activity change, negative = growth inhibition, hits mostly inhibitors; AID 686979, 2013; chicken DT40 Tdp1-/-;hTDP1 cells + 20 nM CPT, ATP luminescence, 48 h; further: potency means the concentration at half of the fitted maximal effect; nearly all actives have a fitted effect of over 55% in size
#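 Chicken DT40 Tdp1-/- cells stably complemented with human TDP1 were seeded at 400 cells/well in medium containing 20 nM camptothecin, exposed to pin-transferred compounds, and grown at 37 °C for at least 48 hr. Viability was read as ATP luminescence.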
# HT1080 IDH1KD tx: qHTS for induction of synthetic lethality in tumor cells producing 2HG: qHTS for the HT-1080-IDH1KD cell line; HT-1080 IDH1 knockdown viability, ATP luminescence, 48 h; Potency, µM (doses to about 46.1 µM), without a hit: at the highest dose activity, negative = toxicity, usual class: cytotoxic; 360,000 compounds, 2% hits;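 further: potency means the concentration at half of the fitted maximal effect; 0% = DMSO wells and -100% = cell-free medium wells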
#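 Using the IDH1-knockdown HT-1080 line run in the same batch and compound series as the NT line, viability after 48 h at 37 °C was determined by CellTiter-Glo luminescence and expressed as % activity.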
# DT40 TDP1 no CPT: qHTS for Inhibitors of human tyrosyl-DNA phosphodiesterase 1 (TDP1): qHTS in cells in absence of CPT. DT40 Tdp1-/- hTDP1 cells, no CPT, ATP luminescence, 48 h. Potency, µM (titrated, usually from 46.2 µM), without a hit: top-dose activity change, negative = growth inhibition, hits mostly inhibitors. 420,000 compounds, 15% hits; further: potency means the concentration at half of the fitted maximal effect; nearly all actives have a fitted effect of over 55% in size
#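 Chicken DT40 Tdp1-/- cells stably complemented with human TDP1 were seeded at 400 cells/well with DMSO in place of 20 nM camptothecin. After compound pinning, cells grew at least 48 hr at 37 °C; viability read by CellTiter-Glo luminescence.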
# ALOX12 inh: Primary qHTS assay for inhibitors of human arachidonate 12S-lipoxygenase (ALOX12): Round 2; Polyunsaturated fatty acid lipoxygenase ALOX12 (Homo sapiens), P18054; purified 12hLO, xylenol orange hydroperoxide absorbance; Potency, µM (top dose mostly 108 µM), for inactives: at the highest dose activity change, negative = inhibition, usual class: inhibitors; 580,000 compounds, 1.1% hits; further: potency means the concentration at half of the fitted maximal effect
# Target sequence (P18054 whole entry, looked up): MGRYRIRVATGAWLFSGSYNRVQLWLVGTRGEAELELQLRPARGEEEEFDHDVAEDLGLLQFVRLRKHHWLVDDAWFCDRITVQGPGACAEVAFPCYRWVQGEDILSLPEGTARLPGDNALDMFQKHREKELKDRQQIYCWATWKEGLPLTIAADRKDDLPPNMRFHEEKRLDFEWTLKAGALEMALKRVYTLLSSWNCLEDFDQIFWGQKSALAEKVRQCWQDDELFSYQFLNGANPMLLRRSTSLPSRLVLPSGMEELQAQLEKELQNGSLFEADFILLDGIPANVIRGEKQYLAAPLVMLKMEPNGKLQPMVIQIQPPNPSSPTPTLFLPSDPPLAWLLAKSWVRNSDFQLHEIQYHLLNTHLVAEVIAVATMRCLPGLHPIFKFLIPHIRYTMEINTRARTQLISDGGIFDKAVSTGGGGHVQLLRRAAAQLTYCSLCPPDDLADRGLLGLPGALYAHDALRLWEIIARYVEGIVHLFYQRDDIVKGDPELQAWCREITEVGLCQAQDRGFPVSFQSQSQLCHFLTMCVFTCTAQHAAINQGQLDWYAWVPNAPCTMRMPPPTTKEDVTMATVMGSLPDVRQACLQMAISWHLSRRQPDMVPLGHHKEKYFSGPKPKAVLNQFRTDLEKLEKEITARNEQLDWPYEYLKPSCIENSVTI
#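 Purified human 12hLO at 150 nM in 25 mM Hepes, 0.01% Triton X-100, pH 7.0, preincubated 15 min at room temperature with compound. Reaction started with 40 uM arachidonic acid, 30 min at room temperature. Hydroperoxide measured by Fe-xylenol orange, 573/405 nm absorbance ratio.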
# HT1080-NT tox: qHTS for induction of synthetic lethality in tumor cells producing 2HG: qHTS for the HT-1080-NT fibrosarcoma cell line. HT-1080-NT fibrosarcoma viability, CellTiter-Glo ATP luminescence, 48 h. Potency, µM (highest dose often 46.1 µM), without a hit: at the highest dose activity, negative = less viability, most hits filed as cytotoxic. 360,000 compounds, 1.6% hits. AID 686970, 2013;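 further: NT is the 2HG producing partner of a matched IDH1 knockdown line; potency means the concentration at half of the fitted maximal effect; 0% = DMSO-treated cells and -100% = media-only wells without cells; nearly all actives have a fitted effect of over 55% in size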
#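 Read-out is CellTiter-Glo luminescence after 10 minutes at room temperature, following 48 hours' compound treatment of HT-1080-NT cells (750 cells/well, RPMI, 5% FBS, 37 degrees C).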
# Starred values were filed as active, the others as inactive; ? = inconclusive; nt = not tested or not shown; [ ] = dose if it differs, or a comment. Unless noted, the call rests on the fitted dose curve; in most records, active means well fitted curve in the direction sought with a large enough effect; inconclusive means small, poorly fitted or top-dose-only effect, or another doubt; inactive means no such curve, though single readings can be large; an effect the other way counts as inactive or inconclusive. Unless noted, on the % scale 0 is the no-effect control and ±100 the full control effect.
SMILES,IL1B secr inh,TDP1 cell CPT,HT1080 IDH1KD tx,DT40 TDP1 no CPT,ALOX12 inh,HT1080-NT tox
FC(F)(F)c1ccc(N2C3CCC2CN(Cc2cccc(-c4cccnc4)c2)C3)cc1,nt,nt,nt,nt,8%[6.33 µM],nt
O=Cc1cccc(OCc2ccc(Br)cc2)c1,nt,nt,nt,nt,-37%,nt
Cc1ccc(OC(=O)c2ccc(-c3ccccc3)cc2)cc1,nt,nt,nt,nt,-19%,nt
Nc1nnc(CC(=O)N/N=C/c2cc([N+](=O)[O-])cc(Br)c2O)s1,6,-14%,2%,1%,16µM*,-3%
O=C(Cc1n[nH]c(=O)c2ccccc12)NC1CCc2ccccc21 (stereo not given),nt,nt,nt,nt,5%,nt
Cc1cc(C)nc(N2CCN(C(=O)c3ccc(S(=O)(=O)N4CCCCCC4)cc3)CC2)n1,14,26µM*,15%,16µM*,21%,5%
CNC(=O)C1CCC(=O)N1Cc1c[nH]c2ccccc12 (stereo not given),9,6%,17%,10%,-1%,23%
COc1ccc(OCC(O)CN2CCN(c3ccccc3)CC2)cc1 (stereo not given),19,-17%,10%,-1%,-16%,17%
CCc1ccc2c(c1)c(=O)c(C(=O)c1ccccc1)cn2CC(=O)Nc1ccc(C)c(Cl)c1,nt,21µM*,nt,12µM*,?,nt
CCCCc1nc2ccccc2c(N)c1CCC (tested in a mixture with another compound),-97*,?,?,18µM*,-17%,?
Cc1cc(-c2ccnc(-n3ncc(C(=O)NCc4cccnc4)c3C3CC3)n2)c(C)s1,nt,-12%[9.04 µM],nt,?,5%,nt
Cc1ccc(-c2csc(N(CCCN3CCOCC3)C(=O)c3ccco3)n2)cc1,-53*,?,?,21µM*,?,?
CC(C)N=C1NN=C(c2ccc(F)cc2)CS1,-1,18µM*,-9%,23µM*,-17%,-8%
Oc1ccccc1OCCOc1ccccc1OCCOc1ccccc1O,?,?,-9%,21µM*,58%,-12%
CC(C)C[C@@H](NC(=O)C1=C[C@@H](NC(=O)CC(C)(C)C)[C@@H](O)[C@H](O)C1)C(N)=O,nt,nt,nt,nt,27%[176 µM],nt
CCC(C)NS(=O)(=O)c1ccc(C(=O)Nc2ccc3ccccc3n2)cc1 (stereo not given),nt,nt,nt,nt,-11%,nt
Cc1cc(C)cc(NC(=S)NCCO)c1,nt,nt,nt,nt,14µM*,nt
C/C(=N\NC(N)=S)c1ccc(Cl)s1,-79*,5.2µM*,-10%,4.6µM*,?,0%
Cc1ccccc1-n1c(=O)n(Cc2ccccc2)c(=O)c2[nH]cnc21,22,0%,-4%,-5%,0%,-2%
COc1ccc(-c2cc(=O)c3ccccc3o2)cc1OC,nt,?,nt,15µM*,nt,nt
O=C(CSc1ncnc2ccccc12)NN1C(=O)NC2(CCCCC2)C1=O,nt,nt,nt,nt,4%,nt
COc1cc(/C=N/NC(=O)c2cc(-c3ccccc3)nc3ccccc23)cc(OC)c1O,29,?,3%,?,-11%,-2%
COCCCNC(=O)C[C@H]1C[C@H](C(=O)N2CCOCC2)[C@@]2(CCC3CCCC3)c3[nH]c4ccc(Cl)cc4c3CCN2C1=O,-2,21µM*,10%,?,?,6%
CC(=O)c1cc(C#N)c(SCC(=O)OC(C)(C)C)nc1C,-25,21µM*,-7%,?,-30%,-4%
CC(C)C[C@@H](CN1CCCC1CN1C(=S)NC[C@@H]1Cc1ccc(O)cc1)N1C[C@H](Cc2ccc(O)cc2)N(CC2CCCCC2)C1=S (stereo not given in full),-87*,21µM*,?,15µM*,?,18µM*
SMILES,IL1B secr inh,TDP1 cell CPT,HT1080 IDH1KD tx,DT40 TDP1 no CPT,ALOX12 inh,HT1080-NT tox
Cc1cc(Oc2ccccc2)nc(NCc2ccccc2)n1,38,12µM*,-17%,21µM*,15%,-6%
Cc1ccc(NC(=O)CC(=O)c2ccccc2)cc1C,-12,?,-9%,?,-10%,9%
Cc1cccc(-n2ncc3c(N(C)Cc4ccccc4)ncnc32)c1,-13,?,-20%,?,-1%,-6%
COCC1CCCN(Cc2ccc3c(c2)CN(C(=O)c2cc(-c4ccccc4)n[nH]2)CCO3)C1 (stereo not given),nt,?,nt,?,24%,nt
COc1cc(NC(=O)c2cc3c(Cl)nc4ccccc4c3s2)cc(OC)c1OC,-13,10µM*,18%,8.2µM*,-5%,14%
Cn1cc(/C=C/C(=O)N2CCCC(C(=O)c3ccc(C(C)(C)C)cc3)C2)cn1 (stereo not given),15,?,3%,?,6%,4%
COc1ccc(C2=NOC(Cn3nc(C(=O)NCc4cccc(C(F)(F)F)c4)cc3-c3ccccc3)C2)cc1 (stereo not given),-6,18µM*,-4%,?,-1%,-2%
O=C(NCc1ccccc1)C(c1ccc(F)cc1)N(C(=O)c1csnn1)C1CC1 (stereo not given),-8,-8%,4%,-20%,9%,-4%
O=C(NC1(Cc2ccccc2)CCN(CCc2cccs2)C1=O)c1ccccc1 (stereo not given),-13,26µM*,3%,?,13%,-9%
